L3MBTL1 inh: blocks human L3MBTL1; Q9Y468; AlphaScreen L3MBTL1–H3K9me1 peptide binding; Potency, µM (highest dose often 57.1 µM), inactives show at the top dose activity, negative = inhibition, most hits filed as inhibitors; hit rate 0.66% among 230,000; AID 485360; also: % is scaled to controls: 0 for no effect and ±100 for the full control effect; nearly all actives have a fitted effect of over 60% in size
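First, the protein-peptide complex forms for 30 min at room temperature (L3MBTL1 50 nM, biotinylated H3K9me1 peptide 75 nM). Next, compounds are pin-transferred and incubated 30 min. Finally, AlphaScreen beads are added and read after 30 min.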
G9a inh: blocks human histone lysine methyltransferase G9a. hit rate 8.8% among 350,000. AID 504332. G9a H3K9 monomethylation, AlphaScreen, 2 h. Q96KQ7. Potency, µM (top dose mostly 102 µM), for the others: at the highest dose activity, negative = inhibition, most hits filed as inhibitors; also: % is scaled to controls: 0 for no effect and ±100 for the full control effect; nearly all actives have a fitted effect of over 75% in size
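AlphaScreen read-out: biotin-H3K9 peptide (500 nM) methylation by 20 nM enzyme with 20 uM SAM, 2 h at room temperature after 15 min compound preincubation; anti-monomethyl H3K9 antibody plus donor/acceptor beads, 10 min dark.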
BAZ2B inh: inhibitors of human BAZ2B bromodomain; AlphaScreen BAZ2B-H3K14Ac peptide displacement; Q9UIF8; Potency, µM (doses to about 114 µM), without a hit: at the top dose activity change, negative = inhibition, hits mostly inhibitors; AID 504333; hit rate 4.4% among 360,000; also: % is scaled to controls: 0 for no effect and ±100 for the full control effect; nearly all actives have a fitted effect of over 60% in size
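AlphaScreen luminescence quantifies BAZ2B engagement of H3K14Ac peptide; the protein and biotinylated peptide are both at 50 nM final, buffer PBS pH 7.4 with 0.01% Tween-20, all steps at room temperature.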
HP1b chromo inh: inhibitors of HP1-beta chromodomain binding to methylated histone tails; AlphaScreen HP1-beta / biotin-H3K9me3 peptide binding; Potency, µM (highest dose often 114 µM), inactives show at the highest dose activity change, negative = inhibition, actives largely listed as inhibitors; hit rate 0.56% among 390,000; also: nearly all actives have a fitted effect of over 70% in size
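HP1-beta protein (50 nM final) preincubated 30 min at room temperature with biotinylated H3(1-18)K9me3 peptide (50 nM) in PBS pH 7.4, 0.01% Tween-20, then compound added for 30 min. AlphaScreen streptavidin donor/nickel chelate acceptor beads (10 ug/mL final), 30 min dark, luminescence read.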
JMJD2A Tudor inh: JMJD2A Tudor domain (human) inhibition; O75164; AlphaScreen JMJD2A-Tudor / H3K4me3 peptide binding; Potency, µM (titrated, usually from 114 µM), for the others: top-dose activity change, negative = inhibition, most hits filed as inhibitors; hit rate 4.4% among 390,000; AID 504339; also: % is scaled to controls: 0 for no effect and ±100 for the full control effect; nearly all actives have a fitted effect of over 50% in size
Target sequence (O75164 whole entry, looked up, the tested form may be a part): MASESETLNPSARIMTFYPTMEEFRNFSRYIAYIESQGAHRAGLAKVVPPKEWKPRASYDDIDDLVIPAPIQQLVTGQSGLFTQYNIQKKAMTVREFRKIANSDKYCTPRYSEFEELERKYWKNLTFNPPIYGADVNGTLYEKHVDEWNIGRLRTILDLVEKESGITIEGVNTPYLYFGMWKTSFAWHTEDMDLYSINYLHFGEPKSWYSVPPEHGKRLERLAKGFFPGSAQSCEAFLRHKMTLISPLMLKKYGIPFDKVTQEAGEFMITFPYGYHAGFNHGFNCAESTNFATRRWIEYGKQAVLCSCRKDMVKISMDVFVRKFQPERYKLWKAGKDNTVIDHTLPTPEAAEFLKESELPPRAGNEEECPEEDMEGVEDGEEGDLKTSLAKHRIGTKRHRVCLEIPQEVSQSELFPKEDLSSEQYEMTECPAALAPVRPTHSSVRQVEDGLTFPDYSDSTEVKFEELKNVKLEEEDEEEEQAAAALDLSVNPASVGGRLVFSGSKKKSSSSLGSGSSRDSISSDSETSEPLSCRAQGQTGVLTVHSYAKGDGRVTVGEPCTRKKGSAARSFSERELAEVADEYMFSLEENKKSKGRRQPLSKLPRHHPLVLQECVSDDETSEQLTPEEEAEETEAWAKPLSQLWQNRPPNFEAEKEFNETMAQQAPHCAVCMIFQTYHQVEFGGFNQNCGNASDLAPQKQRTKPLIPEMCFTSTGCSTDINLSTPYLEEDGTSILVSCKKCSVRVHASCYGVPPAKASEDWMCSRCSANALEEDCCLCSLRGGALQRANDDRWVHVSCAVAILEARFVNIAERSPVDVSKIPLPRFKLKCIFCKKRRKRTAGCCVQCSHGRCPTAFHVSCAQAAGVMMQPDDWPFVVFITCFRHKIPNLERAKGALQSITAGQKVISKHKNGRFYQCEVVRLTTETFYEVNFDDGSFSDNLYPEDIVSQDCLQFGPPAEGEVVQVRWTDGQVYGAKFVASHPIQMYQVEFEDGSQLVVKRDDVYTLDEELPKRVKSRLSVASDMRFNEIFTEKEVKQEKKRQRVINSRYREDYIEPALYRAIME
GLS inh: glutaminase GLS (human) inhibition; hit rate 0.21% among 410,000; O94925; GLS enzymatic activity, qHTS titration; AID 624170; Potency, µM (series often up to 45.5 µM), for the others: top-dose activity change, negative = inhibition, actives largely listed as inhibitors; also: % is scaled to controls: 0 for no effect and ±100 for the full control effect
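hKGA in 45 mM KH2PO4 pH 8.2, 0.02% Tween-20 with pin-transferred compounds; 1 mM L-glutamine (stock) plus glutamate oxidase/HRP/Amplex Red coupling added. Fluorescence read initially and after 30 min at RT.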
An asterisk follows results filed as active; u = inconclusive; x = no result shown; [ ] = another dose, or the depositor's remark. Hits are enriched below; roughly 10% of the tested compounds scored in any of these assays. Calls follow the shape of the dose curve; as a rule, active = well fitted curve in the direction sought with a large enough effect; inconclusive = small, poorly fitted or top-dose-only effect, or another doubt; inactive = no such curve, though single readings can be large; an effect the other way counts as inactive or inconclusive. Potency is read from the fitted curve at half-maximal effect.

SMILES	L3MBTL1 inh	G9a inh	BAZ2B inh	HP1b chromo inh	JMJD2A Tudor inh	GLS inh
COc1ccc2c(c1OC)C(=O)OC2c1c(O)n(Cc2ccc(F)cc2)c(=O)[nH]c1=O (stereo not drawn)	x	-48%[12.7 µM]	u	21%	79µM*	9%
Nc1c(Cl)c(Cl)c(Cl)c(Cl)c1Cl	x	x	x	x	x	0%[99.4 µM]
O=C(N=Nc1c(O)[nH]c(=O)[nH]c1=O)C1COc2cc3ccccc3cc2O1 (stereo not drawn)	u	50µM*	u	-16%	-15%[11.4 µM]	4%
Cn1c(=O)n(C)c2cc(CNCCc3ccccc3)ccc21	x	-1%[59 µM]	-33%	46%	-3%	-9%
Cc1ccsc1/C=C1\C(=O)NC(=S)N(C)C1=O	-11%	7.9µM*	u	6%	89µM*	25%
O=C(COc1ccc2ccccc2c1)N1CCN(Cc2c[nH]c3ccccc23)CC1	-12%	u	50µM*	u	8.9µM*	-1%
C[C@]12CCC3C(CC[C@]4(O)CC(O)CC[C@@]34C=O)[C@]1(O)CCC2C1=CC(=O)OC1 (stereo partly drawn)	x	-34%[2.33 µM]	x	x	x	x
CCCC(=O)Nc1ccc(N2CCN(CC)CC2)c(Cl)c1	3%	-1%[12.7 µM]	-20%	58%	-5%[57.1 µM]	8%
COc1ccc(CN2CCN(Cc3ccccc3F)CC2)cc1	x	4µM*	18µM*	18µM*	3.2µM*	-10%
CC1OC(O[C@H]2C[C@@H](O)[C@]3(CO)[C@@H]4C(CC[C@]3(O)C2)[C@@]2(O)CC[C@H](C3=CC(=O)OC3)[C@@]2(C)C[C@H]4O)C(O)C(O)C1O (stereo partly drawn)	x	28%[59 µM]	x	x	x	-16%
O=[N+]([O-])c1cc(I)c(O)c(I)c1	x	6%[59 µM]	x	x	x	11%
CCCN1CCCC2Cc3[nH]ncc3CC21 (stereo not drawn)	x	50µM*	x	x	x	x
CC12CCCCC1(O)[N+](=O)C1=C(CCCC1)N2[O-] (stereo not drawn)	-20%	u	u	24%	-11%[57.1 µM]	-24%
c1ccc(-c2nc(N3CCOCC3)s[n+]2-c2ccccc2)cc1	3%	1.1µM*	-33%	u	18µM*	u
CC1(C)C(=O)C=C[C@@]2(C)C1=C(O)C(=O)[C@@]1(C)C2CC[C@@]2(C)C(c3ccoc3)C[C@H]3O[C@@]321 (stereo partly drawn)	x	-29%[2.33 µM]	x	x	x	x
S=P(c1ccccc1)(c1ccccc1)c1c[nH]c2ccccc12	x	x	x	x	-35%	x
COc1cccc(CNCCc2ccc3c(c2)OCO3)c1OC	-6%[2.29 µM]	9%[0.501 µM]	56µM*	-13%	79µM*	1%
O=C1CC(c2ccccc2)CC(O)=C1C=NCCN1CCN(C(=O)Cc2ccccc2)CC1 (stereo not drawn)	x	79µM*	10%	44%	-11%	1%
COc1ccc(CCN(C)Cc2ccc(F)cc2F)cc1OC	x	10µM*	u	u	4µM*	9%
Cc1ccccc1CN1CCNCC1	5%	x	-21%	43%	-3%	-1%
CN(Cc1ccccc1)C(=O)c1ccc(NC(=O)C2CCN(C(=O)OC(C)(C)C)CC2)cc1	0%	x	x	-12%	u	0%
C[C@H]1C(=O)O[C@@H]2CCN3CC=C(COC(=O)[C@@](C)(O)[C@@]1(C)O)[C@H]23	x	23%[21.5 µM]	x	x	x	x
CCOc1cc2c(cc1OCC)-n1cccc1C(c1ccccc1O)NC2 (stereo not drawn)	x	50µM*	50µM*	u	50µM*	12%
Cc1c(N=Nc2c(O)[nH]c(=O)[nH]c2=O)c(=O)n(-c2ccccc2)n1C	-23%	u	3.2µM*	67%	13µM*	44%
O=C1NC(=O)N(c2ccccc2)C(=O)/C1=C/c1ccc2c(c1)Cc1ccccc1-2	x	6.3µM*	x	x	x	x
COc1cc(OC)c(OC)cc1CNCCc1ccc2c(c1)OCO2	0%	28µM*	u	-25%	32µM*	3%
O=c1[nH]cnc2[nH]cc(CN3CCCCC3)c12	x	x	x	x	x	-8%
O=C1CSC(c2ccccc2Cl)c2cc(Cl)ccc2N1 (stereo not drawn)	x	11%[59 µM]	x	x	x	x

Assay outcomes (PubChem)
